# Test results published in the supplement of paper PMC8975748.
# Structures can show the parent of a compound that is named as a salt. ± gives the standard deviation of the averaged measurements.
# Tested on: Saccharomyces cerevisiae BY4741 SeMeCo community
# Assay: mean cell size (pixel area) (pixels); higher = larger cells
# Settings: 10 µM; 24 h; SM minimal medium
# How it was run: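 A four-plasmid fluorescent Saccharomyces cerevisiae BY4741 community was tested; each plasmid complements one auxotrophy and carries a fluorescent marker. An overnight preculture at OD600 = 1.0 was diluted to OD600 = 0.3, and 70 µl was added to 384-well plates acoustically predosed with drug (final 10 µM) in SM medium for 24 h. Cells were fixed with paraformaldehyde and imaged by automated confocal microscopy, with analysis in Harmony. Mean cell pixel area per well is averaged over 3 replicates. Same SeMeCo high-content imaging drug screen: Selleck FDA-approved drugs at 10 µM, 24 h in SM medium, 384-well plates, 3 replicates.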
row,Compound,mean cell size
1,NC(=O)N1c2ccccc2CC(=O)c2ccccc21 [Oxcarbazepine],12.4 ± 0.25
2,CC(=O)OCC1=C(C(=O)O)N2C(=O)[C@@H](NC(=O)CSc3ccncc3)[C@H]2SC1 [Cephapirin Benzathine],12.7 ± 0.17
3,COc1ccc(C[C@H](N)C(=O)N[C@H]2[C@@H](O)[C@H](n3cnc4c(N(C)C)ncnc43)O[C@@H]2CO)cc1 [Puromycin 2HCl],12.5 ± 0.13
4,OCc1ccccc1O[C@@H]1O[C@H](CO)[C@@H](O)[C@H](O)[C@H]1O [Salicin],12.4 ± 0.14
5,O=C(CCCN1CCC(O)(c2ccc(Cl)cc2)CC1)c1ccc(F)cc1 [Haloperidol],12.4 ± 0.2
6,COc1cc(O)c(C(=O)Nc2nc(C(=O)NCCN(C(C)C)C(C)C)cs2)cc1OC [Acotiamide],12.14 ± 0.12
7,CC(=O)OCC(CCn1cnc2cnc(N)nc21)COC(C)=O [Famciclovir],12.6 ± 0.22
8,O=C(c1ccccc1)c1ccc2n1CCC2C(=O)O (stereo not given) [Ketorolac],12.6 ± 0.32
9,CC[C@H]1OC(=O)[C@H](C)[C@@H](O[C@H]2C[C@@](C)(OC)[C@@H](O)[C@H](C)O2)[C@H](C)[C@@H](O[C@@H]2O[C@H](C)C[C@H](N(C)C)[C@H]2O)[C@](C)(O)C[C@@H](C)[C@@H]2N[C@@H](COCCOC)O[C@H]([C@H]2C)[C@]1(C)O [Dirithromycin],12.3 ± 0.27
10,C#CCC(Cc1cnc2nc(N)nc(N)c2n1)c1ccc(C(=O)N[C@@H](CCC(=O)O)C(=O)O)cc1 (stereo not given in full) [Pralatrexate],14.4 ± 0.34
11,NNc1nncc2ccccc12 [Hydralazine HCl],11.8 ± 0.14
12,COc1cccc2c1C(=O)c1c(O)c3c(c(O)c1C2=O)CC(O)(C(=O)CO)CC3OC1CC(N)C(O)C(C)O1 (stereo not given) [Doxorubicin (Adriamycin) HCl],13.68 ± 0.1
13,CCN1CCCC1CNC(=O)c1cc(S(N)(=O)=O)ccc1OC (stereo not given) [Sulpiride],12.54 ± 0.037
14,CCCCC(F)(F)[C@@]1(O)CC[C@H]2[C@@H](CC(=O)[C@@H]2CCCCCCC(=O)O)O1 [Lubiprostone],12.6 ± 0.28
15,CCCN[C@H]1CCc2nc(N)sc2C1 [Pramipexole],12.3 ± 0.16
16,Cc1c(Nc2ncccc2C(=O)O)cccc1C(F)(F)F [Flunixin Meglumin],12.6 ± 0.17
17,COc1ccc2[nH]c([S+]([O-])Cc3ncc(C)c(OC)c3C)nc2c1 (stereo not given) [Omeprazole Sodium],12.1 ± 0.19
18,"CO[C@H]1C[C@@H]2CC[C@@H](C)[C@@](O)(O2)C(=O)C(=O)N2CCCC[C@H]2C(=O)O[C@H]([C@H](C)C[C@@H]2CC[C@@H](OP(C)(C)=O)[C@H](OC)C2)CC(=O)[C@H](C)/C=C(\C)[C@@H](O)[C@@H](OC)C(=O)[C@H](C)C[C@H](C)/C=C/C=C/C=C/1C [Ridaforolimus (Deforolimus, MK-8669)]",14.2 ± 0.11
19,C#C[C@]1(OC(C)=O)CC[C@H]2[C@@H]3CCC4=C[C@@H](OC(C)=O)CC[C@@H]4[C@H]3CC[C@@]21C [Ethynodiol diacetate],12.3 ± 0.37
20,Cc1ccccc1C(OCCN(C)C)c1ccccc1 (stereo not given) [Orphenadrine Citrate],12.2 ± 0.14

row,Compound,mean cell size
1,CCOc1cc(N)c([N+](=O)[O-])cc1C(=O)NC1CCN(CC2CC=CCC2)CC1 (stereo not given) [Cinitapride Hydrogen Tartrate],12.3 ± 0.2
2,Cc1onc(-c2ccccc2)c1-c1ccc(S(N)(=O)=O)cc1 [Valdecoxib],12.3 ± 0.17
3,COc1ccc(Cc2cnc(N)nc2N)cc1OC [Diaveridine],12.35 ± 0.055
4,CC1(C)[C@H](C(=O)O)N2C(=O)C[C@H]2S1(=O)=O [Sulbactam sodium],12.54 ± 0.013
5,CCc1cc(C(N)=S)ccn1 [Ethionamide],12.45 ± 0.074
6,O=C(O)c1cc(=O)c2c(OCC(O)COc3cccc4oc(C(=O)O)cc(=O)c34)cccc2o1 [Disodium Cromoglycate],12.1 ± 0.22
7,Clc1ccc(C(Cn2ccnc2)OCc2c(Cl)cccc2Cl)c(Cl)c1 (stereo not given) [Isoconazole nitrate],12.1 ± 0.18
8,CCCCCCCCN=C(N)NC(N)=NCc1ccc(Cl)c(Cl)c1 [Olanexidine Hydrochloride semihydrate],9.82 ± 0.35
9,Nc1nc(N)nc(-c2cc(Cl)ccc2Cl)n1 [Irsogladine],12.2 ± 0.19
10,NC(=O)c1ncn([C@@H]2O[C@H](CO)[C@@H](O)[C@H]2O)n1 [Ribavirin],12.45 ± 0.12
11,CC1(C)S[C@@H]2[C@H](NC(=O)[C@H](N)c3ccccc3)C(=O)N2[C@H]1C(=O)OCOC(=O)[C@@H]1N2C(=O)C[C@H]2S(=O)(=O)C1(C)C [Sultamicillin],12.26 ± 0.082
12,CN1C2CCCC1CC(NC(=O)c1nn(C)c3ccccc13)C2 (stereo not given) [Granisetron],12.3 ± 0.14
13,CCC[C@@H]1C[C@@H](C(=O)N[C@@H]([C@H]2O[C@H](SC)[C@H](O)[C@@H](O)[C@H]2O)[C@@H](C)O)N(C)C1 [Lincomycin HCl],12.4 ± 0.14
14,CCc1c2c(nc3ccc(OC(=O)N4CCC(N5CCCCC5)CC4)cc13)-c1cc3c(c(=O)n1C2)COC(=O)[C@]3(O)CC [Irinotecan HCl Trihydrate],12.5 ± 0.15
15,Cc1[nH]c(=O)c(C#N)cc1-c1ccncc1 [Milrinone],12.4 ± 0.18
16,C[C@@H](O)[C@H]1C(=O)N2C(C(=O)O)=C(S[C@@H]3CN[C@H](C(=O)Nc4cccc(C(=O)O)c4)C3)[C@H](C)[C@H]12 [Ertapenem sodium],11.9 ± 0.17
17,CN(C)CCc1c[nH]c2ccc(C[C@H]3COC(=O)N3)cc12 [Zolmitriptan],12.5 ± 0.18
18,Clc1ccc(C(Cn2ccnc2)OCc2ccsc2Cl)c(Cl)c1 (stereo not given) [Tioconazole],12.1 ± 0.12
19,CN1CCOC(c2ccccc2)c2ccccc2C1 (stereo not given) [Nefopam HCl],12.1 ± 0.25
20,C[C@]1(Cn2ccnn2)[C@H](C(=O)O)N2C(=O)C[C@H]2S1(=O)=O [Tazobactam],12.4 ± 0.26
